Reference: PubChem BioAssay
Values joined by “and” are separate entries in the source; they are usually repeats but may differ in a detail not shown here. Equal values may be shown once. Some structures have more than one record in an assay (separate samples or runs), and their calls can disagree. Active and inactive are the calls of the source. Cut-off read from the data, not from the text of the source: active = fold change permeability below about 0.7 or above about 1.3; inactive = in between.

Assay: modulators of brain endothelial barrier permeability, primary screen, cell-based, FITC-avidin fluorescence, HTS (AID 1963498); note: test concentration not given here
Conditions: actives lie on both sides

Row | Structure (SMILES) | fold change permeability
1 | CCCN(CCC)CCc1ccc(O)c(O)c1 | 0.8 (inactive)
2 | N[C@@]1(C(=O)O)CC[C@@H](C(=O)O)C1 | 1 (inactive)
3 | O=C[C@H](Cl)[C@@H](O)[C@H](O)[C@H](O)CO | 1.1 (inactive)
4 | Oc1ccc2c3c1O[C@H]1c4[nH]c5ccccc5c4C[C@@]4(O)[C@@H](C2)N(CC2CC2)CC[C@]314 | 1 (inactive)
5 | Cc1cccc(C)c1NC(=O)CN1CCCC1=O | 1 (inactive)
6 | c1ccc(C[N+]23CN4CN(CN(C4)C2)C3)cc1 | 0.7 (active)
7 | COc1cc(C(O)CN)ccc1O (stereo unspecified) | 0.9 (inactive)
8 | C#CCOC(=O)C1=CCCN(C)C1 | 1 (inactive)
9 | O=C(O)Cc1cnc[nH]1 | 1 (inactive)
10 | NCCc1ccc(S(=O)(=O)F)cc1 | 1 (inactive)
11 | Nc1ncnc2c1ncn2[C@@H]1O[C@H](COP(=O)(O)CP(=O)(O)OP(=O)(O)O)[C@H](O)C1O (stereo partly specified) | 0.9 (inactive)
12 | COc1ccccc1N1CCNCC1 | 0.9 (inactive)
13 | CC(C)(O)[C@@H]1C2OC(=O)C1[C@]1(O)C[C@H]3O[C@]34C(=O)O[C@H]2[C@]14C (stereo partly specified) (tested in a mixture with another compound) | 1.1 (inactive)
14 | NC(CP(=O)(O)O)C(=O)O (stereo unspecified) | 1 (inactive)
15 | CCc1c(C(=O)C(N)=O)c2c(OCC(=O)O)cccc2n1Cc1ccccc1 | 1.1 (inactive)
16 | CC1OC(C[N+](C)(C)C)CC1O (stereo unspecified) | 0.9 (inactive)
17 | CC(=O)OCC1=C(C(=O)[O-])N2C(=O)[C@@H](NC(=O)CCC[C@@H](N)C(=O)[O-])[C@H]2SC1.[Zn+2] | 1 (inactive)
18 | Cc1c(F)cccc1[C@H]1COC(N)=N1 | 1 (inactive)

Row | Structure (SMILES) | fold change permeability
19 | C[N+]1(C)CCN(c2ccccc2)CC1 | 1.2 (inactive)
20 | COc1cc2c(c(OC)c1OC)-c1ccc(SC)c(=O)cc1[C@@H](NC(C)=O)CC2 | 1.7 (active)
21 | CN1CCC(c2c[nH]c3ccc(O)cc23)CC1 | 1 (inactive)
22 | Cc1nnc2n1-c1sccc1C(c1ccccc1)=NC2 | 1.1 (inactive)
23 | CC(N)Cc1c[nH]c2ccc(O)cc12 (stereo unspecified) | 0.8 (inactive)
24 | CNCCc1c[nH]c2ccc(O)cc12 | 0.8 (inactive)
25 | NC(=O)c1cc(N2CC2)c([N+](=O)[O-])cc1[N+](=O)[O-] | 1 (inactive)
26 | N#Cc1ccc(N2CCN(C(=O)COc3ccc4[nH]cc(CCN)c4c3)CC2)cc1 | 1 (inactive)
27 | C[C@@H](N)Cc1cnc[nH]1 | 0.9 (inactive)
28 | N#CC(C#N)=Cc1ccc(O)c(O)c1 | 1.2 (inactive)
29 | NC(=O)CN1CCCC1=O | 1.2 (inactive)
30 | C[N+](C)(C)CC#CCOC(=O)Nc1cccc(Cl)c1 | 0.9 (inactive)
31 | O=[N+]([O-])/C=C/c1ccc2c(c1)OCO2 | 1.4 (active)
32 | CN[C@@H]1Cc2cccc3[nH]c(=O)n(c23)C1 | 0.8 (inactive)
33 | CC[C@@H]1C(=O)OC[C@@H]1Cc1cncn1C | 1.3 (active) and 1.2 (inactive)
34 | Cc1ccc(S(=O)(=O)N[C@@H](CCCCN)C(=O)CCl)cc1 | 1.4 (active)
35 | Clc1ccc(CO/N=C(\Cn2ccnc2)c2ccc(Cl)cc2Cl)c(Cl)c1 | 1.6 (active)
36 | C[N+]1(C)[C@@H]2CC[C@H]1CC(OC(=O)C(CO)c1ccccc1)C2 (stereo partly specified) | 1 (inactive)
